SMN2 splice enh – qHTS Assay for Enhancers of SMN2 Splice Variant Expression | actives 2.8% (n = 210,000) | Potency, µM (top dose mostly 46.1 µM), for inactives: at the top dose activity change, positive = activation, usual class: activators | HEK293 SMN2-luciferase splicing reporter, luminescence, 30-36 h; note: % of control where 0% means no effect; nearly all actives have a fitted effect of over 55% in size
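HEK293 cells carry an SMN2 minigene-luciferase reporter in which exon 7 inclusion puts luciferase in frame. Cells were seeded at 2000 cells/well, attached for 10-12 hours, then exposed to compounds for 30-36 hours at 37C before ONE-Glo luminescence.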
KinaseGlo FLuc – Counterscreen for Luciferase (Kinase-Glo TM) Inhibition; Kinase-Glo luciferase, ATP luminescence, 8 min; Potency, µM (highest dose often 38.3 µM), for the others: at the top dose activity change, negative = inhibition, hits mostly inhibitors; actives 0.28% (n = 200,000); AID 1379, 2008; note: % is set by controls: 0 for no effect and ±100 for the full control effect; nearly all actives have a fitted effect of over 60% in size
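Compounds were added to a substrate mix at pH 7.2 (50 mM imidazole, 10 uM ATP, within the enzyme's linear range), followed by Kinase-Glo detection reagent; luminescence was measured after 8 minutes at ambient temperature.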
NPC1 prom act – qHTS Assay for NPC1 Promoter Activators; Huh7 NPC1 promoter luciferase reporter, 24 h; actives 2.4% (n = 320,000); Potency, µM (highest dose often 9.22 µM), inactives show at the top dose activation, hits mostly activators; note: % of control where 0% means no effect; nearly all actives have a fitted effect of over 60% in size
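Luminescence from an NPC1 promoter-driven luciferase reporter in stably transfected Huh7 cells was measured after 24 h compound treatment at 37 °C, followed by 10 min ambient incubation with luciferase detection reagent.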
FLuc counter – qHTS profiling assay for firefly luciferase inhibitor/activator using purifed enzyme and Km concentrations of substrates (counterscreen for miR-21 project); purified FLuc, Km substrates, luminescence inhibition; Potency, µM (top dose mostly 57.5 µM), for the others: at the top dose activity change, negative = inhibition, most hits filed as inhibitors; AID 588342, 2011; actives 6.9% (n = 360,000);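 note: plate controls were vehicle for no effect and reference inhibitor for full effect; nearly all actives have a fitted effect of over 55% in size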
Target sequence (P08659 whole entry, looked up): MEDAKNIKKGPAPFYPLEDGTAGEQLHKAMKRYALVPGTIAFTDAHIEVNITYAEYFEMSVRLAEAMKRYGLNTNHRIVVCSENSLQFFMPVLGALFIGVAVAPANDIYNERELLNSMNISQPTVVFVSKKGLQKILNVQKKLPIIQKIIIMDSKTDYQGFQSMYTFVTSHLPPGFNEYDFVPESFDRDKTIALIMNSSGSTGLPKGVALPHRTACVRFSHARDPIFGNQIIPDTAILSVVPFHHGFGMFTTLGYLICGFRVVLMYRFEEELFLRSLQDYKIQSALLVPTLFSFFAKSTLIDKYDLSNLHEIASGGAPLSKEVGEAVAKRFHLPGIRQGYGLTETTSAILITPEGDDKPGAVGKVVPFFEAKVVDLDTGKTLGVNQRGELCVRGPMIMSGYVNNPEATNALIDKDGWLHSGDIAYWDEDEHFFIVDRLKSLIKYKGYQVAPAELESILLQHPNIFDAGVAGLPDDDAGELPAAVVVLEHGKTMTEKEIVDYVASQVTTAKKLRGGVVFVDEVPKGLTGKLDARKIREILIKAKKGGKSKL
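Purified P. pyralis luciferase, 10 nM final, with Km-level 10 uM D-luciferin and 10 uM ATP in 50 mM Tris acetate pH 7.5, 10 mM Mg acetate, 0.01% Tween-20, 0.05% BSA; 6-point qHTS titration about 60 µM downward; luminescence read.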
Rab9 promoter act – qHTS Assay for Rab9 Promoter Activators; Huh7 Rab9 promoter-luciferase reporter, luminescence, 24 h; Potency, µM (doses to about 9.22 µM), inactives show at the highest dose activation, negative = inhibition, hits mostly activators; actives 2.8% (n = 320,000); note: % of control where 0% means no effect; nearly all actives have a fitted effect of over 60% in size
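Steps: seed 1500 Huh7 Rab9-luc cells per well, rest 2 h at 37 °C; add compound in DMSO; incubate 24 h; add luciferase reagent, 10 min ambient; read luminescence.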
The depositor's hits bear a star; [ ] = dose if it differs, or a comment. Only some compounds are listed: those with a hit (about 7.3% of all), similar ones and a draw of the others. Calls come from the whole dose curve; as a rule, active = well fitted curve in the direction sought with a large enough effect; inconclusive = small, poorly fitted or top-dose-only effect, or another doubt; inactive = no such curve, though single readings can be large; an effect the other way counts as inactive or inconclusive. Potency is the fitted concentration of half-maximal effect.

Results for CN(C)c1ccccc1C(=O)c1ccccc1N(C)C ?
SMN2 splice enh: 5µM*; KinaseGlo FLuc: -4%; NPC1 prom act: -12%; FLuc counter: 19µM*; Rab9 promoter act: -11%

How did COc1ccc(NCc2nnc(SCC(=O)Nc3cc(C(F)(F)F)ccc3Cl)o2)cc1 do in these assays?
SMN2 splice enh: 6%; KinaseGlo FLuc: -5%; NPC1 prom act: -2%; FLuc counter: 17µM*; Rab9 promoter act: -3%

What do the screens show for `O=C(Cc1ccccc1[N+](=O)[O-])NCc1ccc(Cl)cc1Cl`?
NPC1 prom act: 4µM*; FLuc counter: 6µM*; Rab9 promoter act: 3.5µM*

How did CC(C)(C)OC(=O)N1CCC(c2c(C(=O)N3CCN(c4ccccc4)CC3)cnn2-c2ccccc2)CC1 do in these assays?
FLuc counter: -5%

What do the screens show for `CCSc1ccc(C(=O)Nc2ccc(-c3nc4ccc(C)cc4s3)cc2)cc1`?
FLuc counter: 0%

Results for CCCc1cc(=O)n(-c2nc3ccccc3s2)[nH]1 ?
NPC1 prom act: -1%; FLuc counter: inconclusive; Rab9 promoter act: -5%

What do the screens show for `O=C(O)c1ccc(N=c2oc3cc(O)ccc3cc2C(=O)NCc2ccccc2)cc1`?
SMN2 splice enh: -10%; KinaseGlo FLuc: 2%; NPC1 prom act: 0%; FLuc counter: inconclusive; Rab9 promoter act: -4%

How did COc1ccc(C2=Nc3cccc4cccc(c34)N2)cc1 do in these assays?
SMN2 splice enh: 4%; KinaseGlo FLuc: -4%; NPC1 prom act: 5%; FLuc counter: 5.4µM*; Rab9 promoter act: -26%

What do the screens show for `Cc1cc(NC(=O)c2sc3ccccc3c2O)no1`?
NPC1 prom act: 1.6µM*; FLuc counter: 9.5µM*; Rab9 promoter act: 3.2µM*

How did COc1ccccc1CC(=O)NCC1CCCO1 (configuration not stated) do in these assays?
SMN2 splice enh: 19%; KinaseGlo FLuc: 3%; FLuc counter: -1%

How did COc1cccc(-c2nc(N3CCCC3)c3ccccc3n2)c1O do in these assays?
NPC1 prom act: 1%; FLuc counter: 15µM*; Rab9 promoter act: -3%

What do the screens show for `Cc1cc(-c2nc3ccccc3c(=O)o2)ccc1[N+](=O)[O-]`?
NPC1 prom act: 27%; FLuc counter: 2.7µM*; Rab9 promoter act: 16%

Results for O=C(CSc1nc(-c2ccccc2)no1)N1CCN(c2ccccc2F)CC1 ?
FLuc counter: -17%

Results for Cc1ccc(CNC(=O)COc2cc(O)c3c(c2)OC(C)(C)CC3=O)cc1 ?
NPC1 prom act: -4%; FLuc counter: -17%; Rab9 promoter act: 0%

What do the screens show for `Cc1cc(C)c(C(=O)COC(=O)CCn2c(C)csc2=O)cc1C`?
NPC1 prom act: 16%; FLuc counter: 4.8µM*; Rab9 promoter act: inconclusive

What do the screens show for `C=CCn1c(C(C)NC(=O)C(C)(C)C)nc2ccccc21` (configuration not stated)?
SMN2 splice enh: -2%; KinaseGlo FLuc: 0%; NPC1 prom act: -3%; FLuc counter: 9%; Rab9 promoter act: -3%

How did CC(=O)c1cc2c(cc1NC(=O)CCc1ccccc1)OCO2 do in these assays?
SMN2 splice enh: 20%; KinaseGlo FLuc: -4%; NPC1 prom act: 11%; FLuc counter: -12%; Rab9 promoter act: -6%

Results for O=C(Cn1c(=O)n(-c2ccc(F)c(Cl)c2)c(=O)c2sc3ccccc3c21)NC1CCCC1 ?
SMN2 splice enh: 1%; FLuc counter: 0%

What do the screens show for `CCOc1ccc(C(=O)NC2=NCCS2)cc1`?
SMN2 splice enh: 14µM*; KinaseGlo FLuc: -3%; NPC1 prom act: 1.1µM*; FLuc counter: 11µM*; Rab9 promoter act: 0.5µM*

What do the screens show for `CCCSc1ncc(Cl)c(C(=O)N2CCN(c3ccc(OC)cc3)CC2)n1`?
SMN2 splice enh: -33%; FLuc counter: -12%

Assay outcomes as filed in PubChem.
